Laboratory results published in PubChem BioAssay (NCI).
This is part of a sample that, as a whole, favours compounds with a hit. Of some 83,000 tested, about 20% had one in any assay.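 Single-dose data. Exposure time 48 hours. Values below 10 considered active.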 Unmarked numbers belong to inactive results. Active and inactive are the calls of the source.

test system: SK-MEL-2 melanoma; assay: NCI-60 one-dose screen, 48 h (100 = growth as untreated, 0 = no growth, -100 = all killed); details: 10 µM

Structure (SMILES)	growth
Nc1ncnc2[nH]ncc12	-14.1% (active)
COC(=O)c1[nH]c(=O)c(C#N)c(C(=O)OC)c1C(=O)c1ccccc1	114%
CCS(=O)(=O)CCCl	102%
N#Cc1ccc(NC(=O)Nc2cccc(C#N)c2)cc1	97.3%
CN(C)CCN(C)CC(C)(C)C(=O)/C=C/c1ccc(Cl)cc1	-25.6% (active)
CS(=O)CC1=NC(=N)N=C1CS(C)=O (stereo not drawn)	115%
Cc1cc2nc(CC(=O)c3cccc([N+](=O)[O-])c3)c(=O)[nH]c2cc1C	95.4%
CCOC(=O)c1cc(/C=C/c2cccc(Cl)c2)on1	113%
Cc1ccc(/C=C2\SC(=S)N(c3ccc(F)cc3)C2=O)o1	96.3%
OC(c1ccccn1)C(O)c1ccccn1 (stereo not drawn)	108%
CC1(O)OC(COc2ccc(Cl)cc2)COC1O (stereo not drawn)	126%
O=C1Cc2ccccc2C(=O)O1	103%
CCC(C)(C)C1CCC(O)CC1 (stereo not drawn)	103%
CCCNC(=O)c1ccc(S(N)(=O)=O)cc1	120%
COC(=O)C(C)Oc1ccc(OC#N)cc1 (stereo not drawn)	110%
CCCC(=O)c1cc(C)ccc1OC	103%
COC(=O)c1cc(-c2ccc(Cl)c(Cl)c2)[nH]c(=O)c1C#N	120%
OCCN(CCO)C(=S)S	121%
CCCC1(c2ccccc2)NC(=O)NC1=O (stereo not drawn)	103%
Oc1ccccc1O	90.1%

Structure (SMILES)	growth
CNC(=S)NC(C)(C)C	122%
OCC1OC(OC2C(O)C(CO)OC2(CO)OC2OC(CO)C(O)C(O)C2O)C(O)C(O)C1O (stereo not drawn)	106%
C=CCc1cc(C(C)=O)cc(OC)c1O	130%
O=C1NC(=O)C2C(=O)NC(=O)C1C21CCc2ccccc21 (stereo not drawn)	118%
O=[N+]([O-])c1cccc(N=Nc2ccc(O)cc2O)c1	79.8%
NC(=S)N/N=C/c1ccc(N)cc1	104%
COc1ccc(-c2cc(-c3cc(-c4ccc(OC)cc4)nc(N)n3)nc(N)n2)cc1	115%
CC(=O)NC(N)=S	111%
Cc1ccccc1N=C(c1ccccc1)C1C(=O)c2ccccc2C1=O	59.9%
COc1ccc(C2OC(N)=C(O)C2=O)cc1OC (stereo not drawn)	117%
CC(=O)OCC1=CC2OC(=O)C3=COC(OC4OC(CO)C(O)C(O)C4O)C1C32 (stereo not drawn)	138%
c1c(-c2cc(C3CC3)[nH]n2)n[nH]c1C1CC1	104%
O=C(Cc1nc2ccc([N+](=O)[O-])cc2nc1CC(=O)c1ccccc1)c1ccccc1	103%
COc1ccc(C2(O)CCCCC2)cc1	107%
C=CCNc1ccccc1	95.5%
Cc1cc(NC(=O)CSCC(=O)O)no1	122%
CCc1nc(N)nc(N)c1-c1ccc(Cl)cc1	105%
CC(=O)Nc1ccc(NC(C)=O)c2c1C(=O)c1ccccc1C2=O	103%
CC(=O)Cc1cc(-c2cc(CC(C)=O)[nH]n2)n[nH]1	111%

test system: EKVX NSCLC; assay: as above; details: 10 µM

Structure (SMILES)	growth
Nc1ncnc2[nH]ncc12	30.4%
COC(=O)c1[nH]c(=O)c(C#N)c(C(=O)OC)c1C(=O)c1ccccc1	91.4%
CCS(=O)(=O)CCCl	89.6%
N#Cc1ccc(NC(=O)Nc2cccc(C#N)c2)cc1	94.5%
CN(C)CCN(C)CC(C)(C)C(=O)/C=C/c1ccc(Cl)cc1	-19.1% (active)
CS(=O)CC1=NC(=N)N=C1CS(C)=O (stereo not drawn)	98.7%
Cc1cc2nc(CC(=O)c3cccc([N+](=O)[O-])c3)c(=O)[nH]c2cc1C	59.9%
CCOC(=O)c1cc(/C=C/c2cccc(Cl)c2)on1	75.4%
Cc1ccc(/C=C2\SC(=S)N(c3ccc(F)cc3)C2=O)o1	82.4%
OC(c1ccccn1)C(O)c1ccccn1 (stereo not drawn)	124%
CC1(O)OC(COc2ccc(Cl)cc2)COC1O (stereo not drawn)	94.7%
O=C1Cc2ccccc2C(=O)O1	107%
CCC(C)(C)C1CCC(O)CC1 (stereo not drawn)	94.9%
CCCNC(=O)c1ccc(S(N)(=O)=O)cc1	112%
COC(=O)C(C)Oc1ccc(OC#N)cc1 (stereo not drawn)	99.8%
CCCC(=O)c1cc(C)ccc1OC	117%
COC(=O)c1cc(-c2ccc(Cl)c(Cl)c2)[nH]c(=O)c1C#N	94.4%
OCCN(CCO)C(=S)S	96.3%
CCCC1(c2ccccc2)NC(=O)NC1=O (stereo not drawn)	118%
Oc1ccccc1O	109%

Structure (SMILES)	growth
CNC(=S)NC(C)(C)C	96.2%
OCC1OC(OC2C(O)C(CO)OC2(CO)OC2OC(CO)C(O)C(O)C2O)C(O)C(O)C1O (stereo not drawn)	103%
C=CCc1cc(C(C)=O)cc(OC)c1O	100%
O=C1NC(=O)C2C(=O)NC(=O)C1C21CCc2ccccc21 (stereo not drawn)	90.1%
O=[N+]([O-])c1cccc(N=Nc2ccc(O)cc2O)c1	69.9%
NC(=S)N/N=C/c1ccc(N)cc1	101%
COc1ccc(-c2cc(-c3cc(-c4ccc(OC)cc4)nc(N)n3)nc(N)n2)cc1	92.1%
CC(=O)NC(N)=S	118%
Cc1ccccc1N=C(c1ccccc1)C1C(=O)c2ccccc2C1=O	88.9%
COc1ccc(C2OC(N)=C(O)C2=O)cc1OC (stereo not drawn)	94.3%
CC(=O)OCC1=CC2OC(=O)C3=COC(OC4OC(CO)C(O)C(O)C4O)C1C32 (stereo not drawn)	101%
c1c(-c2cc(C3CC3)[nH]n2)n[nH]c1C1CC1	76.6%
O=C(Cc1nc2ccc([N+](=O)[O-])cc2nc1CC(=O)c1ccccc1)c1ccccc1	55.8%
COc1ccc(C2(O)CCCCC2)cc1	105%
C=CCNc1ccccc1	108%
Cc1cc(NC(=O)CSCC(=O)O)no1	93.8%
CCc1nc(N)nc(N)c1-c1ccc(Cl)cc1	74.9%
CC(=O)Nc1ccc(NC(C)=O)c2c1C(=O)c1ccccc1C2=O	73.5%
CC(=O)Cc1cc(-c2cc(CC(C)=O)[nH]n2)n[nH]1	89.8%
